Reference: PMC7819943, “Rice protein-binding microarrays: a tool to detect cis-acting elements near promoter regions in rice”
Whole data set: some 68,000 sequences, median “fluorescence intensity (a.u.)” near 9,100, cut for the highest 2% near 16,000. Many of the other results were omitted from the sample, so the highest values are more common in it than they were.

target: OsWRKY34 (Oryza sativa, UniProt Q0JBA9 1-250); experiment: protein-binding microarray (RPBM); PBS, 2% BSA, 51.3 ng/ul salmon testes DNA, 50 uM zinc acetate, 200 nM TF, 25 C, 1 h; high values mean tight binding; settings: protein: recombinant; tags: N-terminal polyhistidine and DsRed monomer fusion (pET32a); label: CyDye5-dUTP incorporated in the synthesized complementary strand; 3' TTTTT single-stranded linker to array surface; dsDNA, one strand shown
Method in brief: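 Transcription factors were made in E. coli BL21-CodonPlus as N-terminal fusions to a polyhistidine tag and DsRed, then purified on Ni–NTA. After primer extension with Cy5-dUTP and blocking with 2% BSA, a custom Agilent array was exposed for 1 h at 25 °C to 200 nM protein in PBS, 2% BSA, salmon testes DNA and 50 µM zinc acetate. Washed arrays were scanned on an Axon 4000B, and the binding signal is per-feature fluorescence intensity in arbitrary units.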

Sequence of OsWRKY34 (Q0JBA9 entry or part of it): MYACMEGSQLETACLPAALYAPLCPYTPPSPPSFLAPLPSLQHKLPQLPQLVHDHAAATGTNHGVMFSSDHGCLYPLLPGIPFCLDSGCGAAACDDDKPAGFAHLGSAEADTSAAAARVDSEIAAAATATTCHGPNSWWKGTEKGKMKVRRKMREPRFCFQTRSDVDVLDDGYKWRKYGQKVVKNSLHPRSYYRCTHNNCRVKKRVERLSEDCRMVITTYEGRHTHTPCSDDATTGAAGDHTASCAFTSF

Sequence | binding signal
GTCGTCGCCTGCCTCTTCGTCGCCGCTCTCGTCTCCGCTCCGGAGTCACCTAGTGCAG | 9880 fluorescence intensity (a.u.)
TCACCGATTCACTCTCCTAGTCCTAGAGTCCTGGTCCATCCGGAGTCACCTAGTGCAG | 8440 fluorescence intensity (a.u.)
AGAGGGGAGGGAGGAGGATTATGGTTTTTTTTCTCTAAAACGGAGTCACCTAGTGCAG | 16700 fluorescence intensity (a.u.)
ATTTTCGTGTTATTTTTGGTTCTGGTTGATTGATCGATTTCGGAGTCACCTAGTGCAG | 12900 fluorescence intensity (a.u.)
TTTCCTCATTTATTCACCTGTCACACCATCTTTCATCATACGGAGTCACCTAGTGCAG | 9590 fluorescence intensity (a.u.)
CTCTCTTTCTTCTTTGTGTCTTTGTTTCTTTTCTTTTTTCCGGAGTCACCTAGTGCAG | 14700 fluorescence intensity (a.u.)
TCTTATATGTTATGCAAGTATGTTTCTATCTCGTATCTTCCGGAGTCACCTAGTGCAG | 16500 fluorescence intensity (a.u.)
GGTTTTCCCTGGATGCCGAGAGGGTTTGGGTGCGCGCCGCCGGAGTCACCTAGTGCAG | 8910 fluorescence intensity (a.u.)
TGCATTGACCAGGTCAACGGGAGAGGGAGGGGCAAAATCGCGGAGTCACCTAGTGCAG | 19600 fluorescence intensity (a.u.)
TAGCTATTGCTCGCTGGCCTACCATTAATTAGTATACTGTCGGAGTCACCTAGTGCAG | 8800 fluorescence intensity (a.u.)
AGTCCGTGCTGCAGATCTGCTCTTTTCTCTTCGTTTAACTCGGAGTCACCTAGTGCAG | 10300 fluorescence intensity (a.u.)
CTCTGACCATATATCACGTTCTACGTCCAGGTCAAATCACCGGAGTCACCTAGTGCAG | 8730 fluorescence intensity (a.u.)
GGTTGGGTGGAGGGTATTACAGTCTTTTTGCTTTTGTATTCGGAGTCACCTAGTGCAG | 36600 fluorescence intensity (a.u.)
GATTCTAGTCAAATTTCTTTTAATTTTGACTACGTTTATACGGAGTCACCTAGTGCAG | 11200 fluorescence intensity (a.u.)
TTTCTTCATTTCATGATTGTATATTCTGGTGTTTTTGTGGCGGAGTCACCTAGTGCAG | 9250 fluorescence intensity (a.u.)
ACCATCTTTTAAATCAGACCTCTCACCAATTTTGATATTTCGGAGTCACCTAGTGCAG | 8230 fluorescence intensity (a.u.)
TTTTTAATAGATGACGCCGTTGACTTTTTCTCACATGTTTCGGAGTCACCTAGTGCAG | 34300 fluorescence intensity (a.u.)
ATCGCGAAGTTCGCGACCCGATTCCTCTCCGCCCGCCATGCGGAGTCACCTAGTGCAG | 8380 fluorescence intensity (a.u.)
CCACGCTATCCCATGCGATTCGAGAAGGTTCCACACACACCGGAGTCACCTAGTGCAG | 8430 fluorescence intensity (a.u.)
TGGGTTTTATTTTCCCATTCTTTCGAGCTATTTTGACGGACGGAGTCACCTAGTGCAG | 8220 fluorescence intensity (a.u.)
TCCGCCGCCGTCTCCGCCGCCTCCAGCCATCGATCCCGGCCGGAGTCACCTAGTGCAG | 8250 fluorescence intensity (a.u.)

Sequence | binding signal
CGTTCCTTGGTATTCTCCCTCGTGGTGTAAATGTACGTATCGGAGTCACCTAGTGCAG | 9740 fluorescence intensity (a.u.)
AGTCTGGCTTGCACATCTGCTGTTTACAACACATCAAATTCGGAGTCACCTAGTGCAG | 9810 fluorescence intensity (a.u.)
CATCCGTATTTTAATGTATGACACCGTTGACTTTTCGACTCGGAGTCACCTAGTGCAG | 19100 fluorescence intensity (a.u.)
TCATTCCGATTTGGTGGGGTTTGAGTTTGATTGATTCTTTCGGAGTCACCTAGTGCAG | 19300 fluorescence intensity (a.u.)
TTTTCTATACTGTATTTTGTGTCATTTTCAATCATTGATTCGGAGTCACCTAGTGCAG | 14400 fluorescence intensity (a.u.)
GTTTACCATTGCATTCCCCGGTCCACGTGCATCAGTGCATCGGAGTCACCTAGTGCAG | 9610 fluorescence intensity (a.u.)
ACCTGACTAGCAAGCAACAATCATGTAACTTTTCACCTTTCGGAGTCACCTAGTGCAG | 8070 fluorescence intensity (a.u.)
AACGATTTCTTCAGCATTTTCCATCCCCGCGGCTTCTTCTCGGAGTCACCTAGTGCAG | 8230 fluorescence intensity (a.u.)
GTATCAGTGTATAAGTTTGAGCACCATTTTTCCATGATCTCGGAGTCACCTAGTGCAG | 9200 fluorescence intensity (a.u.)
GTGCAGTTTATACATTAACATGTTAATCCCACTTTACTACCGGAGTCACCTAGTGCAG | 10300 fluorescence intensity (a.u.)
TGACTTTTTCTCACATGTTTGACCATTCGTCTTATTCAAACGGAGTCACCTAGTGCAG | 10900 ± 914 fluorescence intensity (a.u.)
GGAGTTCGTGGGGACGTTCATCCTCATCTTCTTCGCGACGCGGAGTCACCTAGTGCAG | 9260 fluorescence intensity (a.u.)
GTTGGGGTTCGTCGTCTTGGTCTTGGGTCTTCTTCGTCCCCGGAGTCACCTAGTGCAG | 11600 fluorescence intensity (a.u.)
GACTTGATTTTTTTTCTTAATTTGACCTTTTAATTTCAAACGGAGTCACCTAGTGCAG | 8080 fluorescence intensity (a.u.)
TCTCTTCTTCTTCTCCAACTTCTTTTTTCTCTTCTTCTTCCGGAGTCACCTAGTGCAG | 9680 fluorescence intensity (a.u.)
GCACCAAGGCCAATACTTGTCCGGATCACCAAGGACACCTCGGAGTCACCTAGTGCAG | 8020 fluorescence intensity (a.u.)
GTTGGTGGTGGTGGTGGAGGAGGCGGTGGTGGGATCGATGCGGAGTCACCTAGTGCAG | 23900 fluorescence intensity (a.u.)
CTAACCCGCGCCCCAACCCTAGCCGCCTCCGCCCCGCCTCCGGAGTCACCTAGTGCAG | 8920 fluorescence intensity (a.u.)
CCAGACAGCTTCAGTTTGCAACGTACCCAAGTAAGAAACACGGAGTCACCTAGTGCAG | 9150 fluorescence intensity (a.u.)
GCCTCCGCCGCCGCCGCCGCCGCCGCGTCGTCTCCGACCGCGGAGTCACCTAGTGCAG | 9710 fluorescence intensity (a.u.)
GCTATACATCTTTCCACTACTTCTCCTCAGCTCGCTTTCCCGGAGTCACCTAGTGCAG | 8130 fluorescence intensity (a.u.)

Sequence | binding signal
CTATATATTTACCCACTGTATACCTCTGTCATGAAAGCATCGGAGTCACCTAGTGCAG | 11500 fluorescence intensity (a.u.)
TAGGAGGTGGCGGCCGGTGGTGGCGGATCCGGCGGCGGGGCGGAGTCACCTAGTGCAG | 8840 fluorescence intensity (a.u.)
ACGTAACACCTAGCAATTTTCTTCTCGCGAAATAAACAGTCGGAGTCACCTAGTGCAG | 8500 fluorescence intensity (a.u.)
TCCACCTCCTAGCGAAATGCATGGTTGGCCAAACAACACACGGAGTCACCTAGTGCAG | 8300 fluorescence intensity (a.u.)
GTATGCCATTCGCCCAAGATGCTTTTGCTTCGCATGGACCCGGAGTCACCTAGTGCAG | 8540 fluorescence intensity (a.u.)
CGGCTAGGGTTTGTTTTTCTTTTCTTTTTTTCCTTTTCTTCGGAGTCACCTAGTGCAG | 14300 fluorescence intensity (a.u.)
GGTTGTAATCTATAGGGGTCCTTGTATAGAAATATCGTTTCGGAGTCACCTAGTGCAG | 8880 fluorescence intensity (a.u.)
ACATACCTCGTGCGGCCAGTCGCCTGTTACAAACTCCATTCGGAGTCACCTAGTGCAG | 8270 fluorescence intensity (a.u.)
AGTGTTGACCAGCTTTGACCACCTTACCCAACTCCTTGTGCGGAGTCACCTAGTGCAG | 17200 fluorescence intensity (a.u.)
ATGGATCATGGATGGCTCCCGTTGTCATTGTCGCGTCGTCCGGAGTCACCTAGTGCAG | 9810 fluorescence intensity (a.u.)
ACTAGGGTTCTCTTCTCACTCCATCGCTAGCGGCGGCTCACGGAGTCACCTAGTGCAG | 8340 fluorescence intensity (a.u.)
ACTTTATCTTTGCCGCCGGCCGCCACAACTGCTTCTACGGCGGAGTCACCTAGTGCAG | 9180 fluorescence intensity (a.u.)
ATGACATACTAATAGATGATACTATTGACTTTTTTTCTATCGGAGTCACCTAGTGCAG | 9980 fluorescence intensity (a.u.)
CTAACACATTCATCACATGATTAAAATTTTATTATTTATACGGAGTCACCTAGTGCAG | 8510 fluorescence intensity (a.u.)
CACACTGTGCACGCCATTCTTATCTTGTCTAGCTTCATCTCGGAGTCACCTAGTGCAG | 16600 fluorescence intensity (a.u.)
GCGGCGCGGTGCGCTCGGGTGGGGCCGGTCGACGTCTGCACGGAGTCACCTAGTGCAG | 8120 fluorescence intensity (a.u.)
GCTGTACCAGTACTGACCGGGGTGGGGTGGCGGGAGCGGACGGAGTCACCTAGTGCAG | 14600 fluorescence intensity (a.u.)
TTATGCCAGCCATTTCACTTTTTCCCACGTTTTGTCATTTCGGAGTCACCTAGTGCAG | 18900 fluorescence intensity (a.u.)
GGGTGGCGTCCTGTTGTCATCTTTTATCCCTCTTGAATTCCGGAGTCACCTAGTGCAG | 21500 fluorescence intensity (a.u.)
ACAAACCCGACCTTGAACTCGAAACAGGCGCACATCCCACCGGAGTCACCTAGTGCAG | 8560 fluorescence intensity (a.u.)
TCATTTGATTTATTGTTAAATATATTTTTATGTATACATACGGAGTCACCTAGTGCAG | 8550 fluorescence intensity (a.u.)

Sequence | binding signal
TCTTTTACACTTCATTTATTTTTTCATGCACCAAGGCTTACGGAGTCACCTAGTGCAG | 9810 fluorescence intensity (a.u.)
GTTATAGCGCATCTATCAATCGTACTAAATTTCATTGTCCCGGAGTCACCTAGTGCAG | 8450 fluorescence intensity (a.u.)
ATGAGGGGTCGGGGTTGGGCGGCGTGGGCACGGGCTCGAGCGGAGTCACCTAGTGCAG | 13000 fluorescence intensity (a.u.)
GCTGCGGCCGTCAACGTGGTCGTCGTCTCCGCGGCCGCCGCGGAGTCACCTAGTGCAG | 46900 fluorescence intensity (a.u.)
AATCCATTTCCCATTCGCCATTCCCCATCCTTATCTCTTACGGAGTCACCTAGTGCAG | 8660 fluorescence intensity (a.u.)
CAGTGCGTATTTGCAATATATATATATAGGAAAGTTTCTTCGGAGTCACCTAGTGCAG | 9390 fluorescence intensity (a.u.)
GACCGCTTCACCCGCCCAATCAAAACCGTCCATCCATCCCCGGAGTCACCTAGTGCAG | 10300 fluorescence intensity (a.u.)
GCACCCACAGTTCCATGAGACACATAGAAGTTTTACACAACGGAGTCACCTAGTGCAG | 10600 fluorescence intensity (a.u.)
TACCTGATTTGTGCATATGTTTCTTTCTGTTTTGCCCTTACGGAGTCACCTAGTGCAG | 8170 fluorescence intensity (a.u.)
CAATCACATCCGCGCGCATTTGGCCTGCGCCTTCAAATTTCGGAGTCACCTAGTGCAG | 12700 fluorescence intensity (a.u.)
GATTTTTAGTGAATATAATGAAATTTCATAGGGGAGGGGCCGGAGTCACCTAGTGCAG | 8930 fluorescence intensity (a.u.)
CGCGTAACCCACCCAATGTTTCACTCCTGCAGCACTTGACCGGAGTCACCTAGTGCAG | 9370 fluorescence intensity (a.u.)
GCGCGCCGCGCTCACGGGTGGGTCAAGGCAAGGGGAAGGGCGGAGTCACCTAGTGCAG | 9400 fluorescence intensity (a.u.)
TCCTCTTCTTTTCTCTCCCTCCGCCACTCGACGCCCAACCCGGAGTCACCTAGTGCAG | 9310 fluorescence intensity (a.u.)
ACAAATTCCTGACTTCACGGTTTTCTATTTGGTTGTAATACGGAGTCACCTAGTGCAG | 9590 fluorescence intensity (a.u.)
GCTTTTGGCTGTGGTGGGTGCTTGTGGGTGGAGAGAGAGACGGAGTCACCTAGTGCAG | 19300 fluorescence intensity (a.u.)
CCAAGACCGCACCCGTATAAAGCCGCAGACCTCTCTCTCCCGGAGTCACCTAGTGCAG | 10100 fluorescence intensity (a.u.)
GGAGGGGCGGCGATCGAGCAGAGCAGGGGAGGGAATCCTGCGGAGTCACCTAGTGCAG | 8310 fluorescence intensity (a.u.)
CTGATTATACCATTGTTTTCGTTGCAACTAAATCTTGATACGGAGTCACCTAGTGCAG | 9280 fluorescence intensity (a.u.)
GCCTCGTTTCCATCTCCGCCGCGCTCGCCGCGTTCACACTCGGAGTCACCTAGTGCAG | 11400 fluorescence intensity (a.u.)
GTTTCAAAATGTTTGACACCGTTGACTTTTTAGTACGTGTCGGAGTCACCTAGTGCAG | 22500 fluorescence intensity (a.u.)
